# Test results: PubChem BioAssay (NCI)
# The panel holds about 83,000 compounds, 20% with a hit somewhere; the sample as a whole holds those more often.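 Percent growth is the endpoint: 0 to 100 indicates growth inhibition (40 means 60% inhibition), 0 means no net growth, and negative values indicate cell death.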 Activity calls are given as the source filed them. How the source made its calls: active means growth percent below 10; inactive means the rest.
# Test system: HL-60(TB) leukemia
# Test: NCI-60 one-dose screen, 48 h (100 = growth as untreated, 0 = no growth, -100 = all killed)
# Conditions: 10 µM unless noted
row,Structure (SMILES),growth
1,Cc1cc(O)cc(O)c1N=NC1=NCCS1,105% (inactive)
2,Cc1ccc(NCc2cn(-c3ccc(C(=O)O)cc3)nc2-c2ccc(C(=O)O)cc2)cc1,106% (inactive)
3,CCc1ccc(-c2ccc(-n3nc(C)c4c(N)nc(Cc5ccccc5)nc43)cc2)cc1,65% (inactive)
4,COc1ccc2c(c1)OC1=C(C(=O)OC1)C2c1cc(OC)c2c(c1)OCO2 (stereo not given),-13% (active)
5,COc1ccc(C2CC(c3cccs3)=NN2c2ccc(S(=O)(=O)NC(=O)NCc3cccc(OC)c3)cc2)cc1 (stereo not given),103% (inactive)
6,CCOC(=O)c1[nH]cc2c1CCc1sc(Nc3ccccn3)nc1-2,75.9% (inactive)
7,CCOC(=O)C1=C(N)Oc2c(sc3c(C)cccc23)C1c1ccc(Cl)cc1 (stereo not given),1.5% (active)
8,COc1ccc(-n2nc3c(c2-c2ccc(OC)c(OC)c2)-c2oncc2CC3)cc1,88.4% (inactive)
9,O=C1OC(Oc2ccccc2)(c2ccccc2)c2ccccc21 (stereo not given),83.8% (inactive)
10,CC1=CC(=Nc2ccc(N(C)C)cc2)C=C(C)C1=O,42.8% (inactive)
11,O=C(/C=C/c1ccc(Br)cc1)c1ccccc1,81.5% (inactive)
12,COc1ccc(OC)c2ncccc12,98.9% (inactive)
13,O=C(NCCNCCO)c1cc([N+](=O)[O-])cc([N+](=O)[O-])c1O,102% (inactive)
14,N#CC1=C(N)Oc2c(sc3c(Br)cccc23)C1c1ccc([N+](=O)[O-])cc1 (stereo not given),-13.7% (active)
15,N#CC(I)CS(=O)(=O)c1ccccc1 (stereo not given),99% (inactive)
16,O=C(Nc1nccs1)c1noc2ccccc12,95% (inactive)
17,Cc1ccc(S(=O)(=O)n2cc(-c3csc(-c4cn(C)c5ncccc45)n3)c3ccccc32)cc1,61.9% (inactive)
18,C/C=C/C1=CN2C(=O)c3cc(OC4OC(C)C(NC)C(C)(O)C4O)c(C)cc3N=C[C@@H]2C1 (stereo not given in full),-4.41% (active)
19,CCc1nc(C)cn1C(=O)OCc1nc2nc(Cl)nc(N3CCOCC3)c2[nH]1,-23.1% (active)
20,CC(O)C(O)C(O)C(O)C(O)C(=O)NNc1ccccc1 (stereo not given),116% (inactive)

row,Structure (SMILES),growth
1,O=C(O)COc1ccc(OCC(=O)O)cc1,-1.78% (active)
2,COc1ccc(NC(=O)COc2ccccc2)c(C(N)=O)c1,-7.37% (active)
3,CC(C(=O)O)N1C(N)=NNC1c1ccccc1O (stereo not given),92.8% (inactive)
4,CC(C)C[C@H](NC(=O)CCn1ccc2ccccc2c1=O)B(O)O,28.1% (inactive)
5,COc1ccc(/C=C/c2cc(N3CCOCC3)c3cc(F)c(F)cc3n2)cc1OC,-8.49% (active)
6,NNc1nc(-c2cccnc2)nc2c1sc(=S)n2-c1ccccc1,77.1% (inactive)
7,Cc1cc(C)c(O)c(CNCCCNCc2cc(C)cc(C)c2O)c1,48.6% (inactive)
8,C=CCN1C(=O)c2ccccc2C1=O,101% (inactive)
9,C=C(C)[C@@H]1CC[C@]2(CNCCO)CC[C@]3(C)[C@H](CC[C@@H]4[C@@]5(C)CCC(N)[C@@](C)(CO)[C@@H]5CC[C@]43C)[C@@H]12 (stereo not given in full),-63.7% (active)
10,COc1cc2c(cc1-c1c(C)noc1C)ncc1nc(C3CCOCC3)n(C3CCC(OC(F)F)CC3)c12 (stereo not given),7.23% (active)
11,CCOC(=O)c1nn(C2CCCCO2)c2ccc(NC(=O)CN3CCCC3)cc12 (stereo not given),97.4% (inactive)
12,COc1ccc(C/C(C)=C(\c2ccc(Cl)cc2)c2ccc(OCCN3CCCCC3)cc2)cc1,91.8% (inactive)
13,CCOC(=O)Cc1cnn(C)c1NC(=O)c1ccc(Cl)cc1NC(C)=O,102% (inactive)
14,CCOC(=O)[C@@H](Cc1ccccc1)NC(=O)c1[nH]c2ccc(Cl)cc2c(=O)c1C,104% (inactive)
15,O=C1CCCCN1CCCCC#Cc1ccccc1C#Cc1ccccn1,78.2% (inactive)
16,O=C(O)CC1=CCCCC1,95.5% (inactive)
17,CCn1c(CSc2nc3ccccc3c(=O)n2CCc2ccccc2)n[nH]c1=S,90.9% (inactive)
18,COc1ccc2c(c1)c(-c1nc(-c3c[nH]c4c(Cl)nccc34)cs1)cn2C,108% (inactive)
19,COc1cc2nc(Nc3cccc(Cl)c3)nc(N)c2cc1OC,87.1% (inactive)
20,O=C(Nc1ccccc1)c1cc(Cl)ccc1O,29.6% (inactive)
